Screens as filed in PubChem.
Shown are actives, neighbours in structure and some others; about 1.7% of the full set was active somewhere.
BJeLR viability – BJeLR cell viability loss | BJeLR (HRASV12) viability, CellTiter-Glo ATP luminescence, 48 h | inhibition, % (no concentration beside the values) | 300,000 compounds, 0.17% hits | AID 1554; in the data active means inhibition above about 50%
PrPC surface inh – inhibitors of human cell surface prion protein PrPC | P04156 | TR-FRET read-out | inhibition, % at 13.8 µM | 370,000 compounds, 0.43% hits | AID 720596; in the data active means inhibition above about 24%
Y pestis TopoI – inhibitors of Yersinia pestis topoisomerase I | Y. pestis Topo-I cleavage product accumulation, plate reader | AID 504884 | activity, % at 10 µM | 360,000 compounds, 0.064% hits; in the data active means activity above about 50%, passing the limit was not always enough
SSB-PriA inh – inhibitors of Klebsiella pneumoniae PriA binding to SSB C-terminal tail; 430,000 compounds, 0.6% hits; AlphaScreen SSBct-PriA binding, biotinylated peptide; AID 1272365; inhibition, % at 33 µM; in the data active means inhibition mostly above about 37%, no sharp cut-off; inactive means mostly below about 20%
PfHsp40 rescue – restores yeast growth despite PfHsp40 toxicity. S. cerevisiae expressing PfHsp40, growth rescue, ATP luminescence. growth rescue, % at 12.5 µM. 340,000 compounds, 0.68% hits; in the data active means growth rescue above about 28%, passing the limit was not always enough;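 further: yeast W303a lacking pdr1 and pdr3 grown in galactose medium; growth measured after three days at 30 °C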
PrP 5UTR inh – suppresses PrP 5' UTR mRNA reporter expression; inhibition, % (test concentration not listed); cell-based PrP 5' UTR mRNA reporter, plate reader; AID 488862; 340,000 compounds, 0.35% hits; in the data active means inhibition above about 52%
A number is an active result.

`Cc1noc(C)c1S(=O)(=O)N1CCN(Cc2nc(-c3cccs3)cs2)CC1` gave SSB-PriA inh inactive.
`COc1ccc(Br)cc1C(=O)NCc1cccnc1` gave BJeLR viability inactive, PrPC surface inh inactive, Y pestis TopoI inactive, SSB-PriA inh inactive, PfHsp40 rescue 34.5 and PrP 5UTR inh inactive.
For O=[N+]([O-])c1cc(F)c(N2CCCCCC2)cc1N1CCc2ccccc2C1 the results were SSB-PriA inh 54.8.
Nc1n[nH]c(N)c1N=Nc1ccccc1F was read as BJeLR viability inactive, PrPC surface inh inactive, Y pestis TopoI inactive, SSB-PriA inh inactive, PfHsp40 rescue inactive and PrP 5UTR inh inactive.
For O=C(N/N=C/c1c(O)n(-c2ccccc2Cl)c(=O)c2ccccc12)c1cccnc1 the results were BJeLR viability inactive, PrPC surface inh inactive, Y pestis TopoI inactive, PfHsp40 rescue 98 and PrP 5UTR inh inactive.
CCOc1ccc(-c2ccc(N3CCN(C(=O)C(F)(F)F)CC3)nn2)cc1 was read as SSB-PriA inh inactive.
For COC(=O)c1ccc2cc(OC)cc([N+](=O)[O-])c2n1 the results were PrPC surface inh inactive, Y pestis TopoI inactive, SSB-PriA inh inactive, PfHsp40 rescue 37.4 and PrP 5UTR inh inactive.
For Cc1ccc(N=Nc2ccc3ccccc3c2O)cc1 the results were BJeLR viability inactive, PrPC surface inh inactive, Y pestis TopoI inactive, SSB-PriA inh inactive, PfHsp40 rescue inactive and PrP 5UTR inh inactive.
`CC(OC(=O)c1cc2sccc2n1C)C(=O)NCC1CCCO1` (stereo not drawn) gave BJeLR viability inactive, PrPC surface inh inactive, Y pestis TopoI inactive, SSB-PriA inh inactive, PfHsp40 rescue 106 and PrP 5UTR inh inactive.
Screening CC(=NNC(=O)c1ccc(Cl)cc1)c1ccccn1 returned SSB-PriA inh 45.
Screening CCCCOC[C@@H](O)CN1CCN(c2ccccc2F)CC1 returned SSB-PriA inh inactive.
Screening CC(=O)c1sc(NC(=O)C2COc3ccccc3O2)nc1C (stereo not drawn) returned BJeLR viability inactive, PrPC surface inh 40.5, Y pestis TopoI inactive, SSB-PriA inh inactive, PfHsp40 rescue inactive and PrP 5UTR inh inactive.
For CSc1ncccc1C(=O)N1CCC(CNC(=O)c2cccn(C)c2=O)CC1 the results were SSB-PriA inh inactive.
`Cc1ccc(Cl)cc1S(=O)(=O)Nc1ccc2c(c1)N(C)C(=O)C(C)(C)CO2` gave SSB-PriA inh inactive.
`CCCN1CCCc2cc(CCNC(=O)c3ccccc3OC)ccc21` gave SSB-PriA inh 73.0.
Cc1cc(C)n(-c2nc3ccccc3c3nc(C)nn23)n1 was read as BJeLR viability inactive, PrPC surface inh inactive, Y pestis TopoI inactive, SSB-PriA inh 104, PfHsp40 rescue inactive and PrP 5UTR inh inactive.
`Cc1nnc(NC(=O)CN2CC(C)OC(C)C2)s1` (stereo not drawn) gave BJeLR viability inactive, PrPC surface inh inactive, Y pestis TopoI inactive, SSB-PriA inh inactive, PfHsp40 rescue 28.3 and PrP 5UTR inh inactive.
For Cc1cc(NC(=O)COc2ccccc2F)n(-c2nc3c(cnn3-c3cccc(C)c3C)c(=O)[nH]2)n1 the results were SSB-PriA inh 43.
Screening C[C@]12CC[C@@H]3c4ccc(O)cc4CC[C@H]3[C@@H]1CC[C@@H]2O returned BJeLR viability inactive, PrPC surface inh inactive, Y pestis TopoI inactive, SSB-PriA inh inactive, PfHsp40 rescue inactive and PrP 5UTR inh inactive.
Screening O=S(=O)(N1CCCCC1)n1nnc2ccccc21 returned BJeLR viability inactive, PrPC surface inh inactive, Y pestis TopoI inactive, SSB-PriA inh inactive, PfHsp40 rescue 39.2 and PrP 5UTR inh inactive.
O=C1NC(Cc2ccc(O)cc2)c2nc3ccc(Br)cc3c(=O)n2-c2cc3ccccc3cc21 (stereo not drawn) was read as PrPC surface inh inactive and Y pestis TopoI inactive.
CCS(=O)(=O)N1Cc2ccccc2CC1C(=O)NCC12CC3CC(CC(C3)C1)C2 (stereo not drawn) was read as BJeLR viability inactive, PrPC surface inh inactive, Y pestis TopoI inactive, SSB-PriA inh inactive, PfHsp40 rescue inactive and PrP 5UTR inh inactive.
For CCc1cccc2sc(N(CCN(C)C)C(=O)c3cccc(SC)c3)nc12 the results were SSB-PriA inh 42.
`CC(/C=N/n1c(COc2ccccc2)n[nH]c1=S)=C\c1ccccc1` gave BJeLR viability inactive, PrPC surface inh inactive, Y pestis TopoI inactive, PfHsp40 rescue 66.6 and PrP 5UTR inh inactive.
Screening O=C(CNC(=O)c1cccc(Cl)c1)Nc1ccc(Br)cc1C(=O)c1ccccc1 returned BJeLR viability inactive, PrPC surface inh inactive, Y pestis TopoI inactive, SSB-PriA inh inactive, PfHsp40 rescue 36 and PrP 5UTR inh inactive.
`CCOc1ccc(CNC(=S)NCc2ccc(OCC)cc2)cc1` gave BJeLR viability inactive, PrPC surface inh inactive, Y pestis TopoI inactive, SSB-PriA inh inactive, PfHsp40 rescue inactive and PrP 5UTR inh inactive.
`O=C(NC1CCCCC1)C(=S)NC1CCCCC1` gave BJeLR viability inactive.
COC(=O)N1CCc2ccc(NS(=O)(=O)c3cc4c5c(c3)CCN5C(=O)CC4)cc2C1 was read as SSB-PriA inh inactive.
O=C(CSc1ccc(F)cc1)NCc1cnn2c1CCCC2 was read as SSB-PriA inh inactive.
For O=c1[nH]c(-c2ccccc2)nn1-c1ccc(Br)cc1Br the results were BJeLR viability inactive, PrPC surface inh inactive, Y pestis TopoI inactive, SSB-PriA inh inactive, PfHsp40 rescue 35.4 and PrP 5UTR inh inactive.
`CCOC(=O)C1=CN(Cc2ccco2)S(=O)(=O)N(C)C1c1ccc(C(F)(F)F)cc1` (stereo not drawn) gave PrPC surface inh inactive, Y pestis TopoI inactive, SSB-PriA inh inactive, PfHsp40 rescue inactive and PrP 5UTR inh inactive.
Brc1ccc2c(c1)C(c1cccnc1)=NNC(c1cccs1)=N2 was read as BJeLR viability inactive, PrPC surface inh inactive, Y pestis TopoI inactive, SSB-PriA inh 53, PfHsp40 rescue inactive and PrP 5UTR inh inactive.
COc1ccc(C(C(=O)NC2CCCCC2)N(C(=O)CCl)c2ccc(OC)cc2)cc1 (stereo not drawn) was read as BJeLR viability 117.9, Y pestis TopoI inactive, SSB-PriA inh inactive, PfHsp40 rescue inactive and PrP 5UTR inh inactive.
`CC(C)(C)OC(=O)N1CCC(c2cc(-c3cccs3)n[nH]2)CC1` gave BJeLR viability inactive, PrPC surface inh inactive, Y pestis TopoI inactive, SSB-PriA inh inactive, PfHsp40 rescue inactive and PrP 5UTR inh inactive.
`O=C(Nc1nnc(-c2ccc(Cl)cc2Cl)s1)c1ccc(C(=O)c2ccccc2)cc1` gave SSB-PriA inh inactive.
For O=C(COc1cccc2ccc(N3CCOCC3)nc12)Nc1ccc(C(F)(F)F)cc1 the results were SSB-PriA inh inactive.
Cc1ccc(S(=O)(=O)c2ccc([N+](=O)[O-])cn2)cc1 was read as BJeLR viability inactive, PrPC surface inh 70.3, Y pestis TopoI inactive, SSB-PriA inh inactive, PfHsp40 rescue 163.7 and PrP 5UTR inh inactive.
